TDP1 cell CPT: DT40-hTDP1 cell growth loss with CPT; chicken DT40 Tdp1-/-;hTDP1 cells + 20 nM CPT, ATP luminescence, 48 h; hit rate 12% among 420,000; Potency, µM (titrated, usually from 46.2 µM), for the others: top-dose activity change, negative = growth inhibition, actives largely listed as inhibitors; further: on the % scale 0 is the no-effect control and ±100 the full control effect; nearly all actives have a fitted effect of over 55% in size
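Cell growth measured by CellTiter-Glo luminescence after a minimum 48 h, 37 C compound exposure with 20 nM CPT in Tdp1-knockout DT40 cells stably expressing hTDP1, seeded 400/well; qHTS titration format.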
TDP1 inh: inhibitors of human tyrosyl-DNA phosphodiesterase TDP1; recombinant TDP1, AlphaScreen DNA substrate cleavage; Potency, µM (doses to about 130 µM), inactives show top-dose activity change, negative = inhibition, usual class: inhibitors; hit rate 0.28% among 350,000; further: on the % scale 0 is the no-effect control and ±100 the full control effect; nearly all actives have a fitted effect of over 40% in size
Target sequence (Q9NUW8 whole entry, looked up): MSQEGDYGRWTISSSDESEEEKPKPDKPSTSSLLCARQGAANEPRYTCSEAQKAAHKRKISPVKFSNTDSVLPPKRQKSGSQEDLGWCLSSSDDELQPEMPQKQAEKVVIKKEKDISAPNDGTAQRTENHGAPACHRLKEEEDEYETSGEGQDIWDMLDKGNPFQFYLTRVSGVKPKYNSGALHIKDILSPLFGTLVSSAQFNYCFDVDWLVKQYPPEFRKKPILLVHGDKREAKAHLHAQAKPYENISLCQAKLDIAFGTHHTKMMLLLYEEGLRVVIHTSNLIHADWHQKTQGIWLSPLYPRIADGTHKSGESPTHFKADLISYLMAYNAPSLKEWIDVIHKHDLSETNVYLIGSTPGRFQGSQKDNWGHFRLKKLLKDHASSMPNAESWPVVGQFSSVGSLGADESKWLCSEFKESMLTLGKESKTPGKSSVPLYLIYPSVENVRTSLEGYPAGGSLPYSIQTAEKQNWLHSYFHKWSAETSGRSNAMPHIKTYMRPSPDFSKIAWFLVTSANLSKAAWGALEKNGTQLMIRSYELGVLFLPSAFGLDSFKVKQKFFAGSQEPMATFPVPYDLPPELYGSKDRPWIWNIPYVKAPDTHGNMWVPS
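Tdp1 1 nM final; 15 min RT w/ cpd; substrate 15 nM, 5 min; beads 10 ug/ml, 10 min; AlphaScreen read. Neg ctrl: no enzyme.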
ClpP mod: qHTS Assay for Activators of ClpP; ATP-dependent Clp protease proteolytic subunit (Bacillus subtilis (strain 168)), P80244; hit rate 1.9% among 340,000; purified B. subtilis ClpP, FRET peptide cleavage, 20 min; Potency, µM (titrated, usually from 57.5 µM), without a hit: top-dose activity change, negative = active; active means well fitted falling curve with a large enough effect; inconclusive means small, poorly fitted or top-dose-only effect; inactive means no such curve, though single readings can be large or run the other way; further: the source files actives as falling curves though it sought activators and does not explain the sign; nearly all actives have a fitted effect of over 65% in size
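Buffer: 100 mM Tris/HCl pH8, 100 mM KCl, 0.05% low protease BSA, 2.5% glycerol, 0.01% Tween-20. ClpP 10 microg/mL final; 20 min RT; delta FRET normalized to ADEP and DMSO controls.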
TDP1 cell noCPT: qHTS for Inhibitors of human tyrosyl-DNA phosphodiesterase 1 (TDP1): qHTS in cells in absence of CPT | DT40 Tdp1-/- hTDP1 cells, no CPT, ATP luminescence, 48 h | Potency, µM (series often up to 46.2 µM), inactives show at the highest dose activity change, negative = growth inhibition, most hits filed as inhibitors | hit rate 15% among 420,000 | AID 686978, 2013; further: on the % scale 0 is the no-effect control and ±100 the full control effect; nearly all actives have a fitted effect of over 55% in size
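Growth kinetics read by CellTiter-Glo luminescence after ≥48 hr at 37 °C. Cells: DT40 Tdp1-/- stably carrying human TDP1, 400 per well, compound exposure in the absence of CPT (DMSO vehicle).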
An asterisk follows results filed as active. Compounds with a hit are over-represented: about 17% of the library has one in this group of screens. Unless noted, the call rests on the fitted dose curve; in most records, active means well fitted curve in the direction sought with a large enough effect; inconclusive means small, poorly fitted or top-dose-only effect, or another doubt; inactive means no such curve, though single readings can be large; an effect the other way counts as inactive or inconclusive. Potency means the concentration at half of the fitted maximal effect.

CCOC(=O)c1cc2c(=O)n3ccccc3nc2n(Cc2ccco2)c1=NC(=O)c1cccnc1 was read as TDP1 cell CPT inconclusive, ClpP mod 3.2µM* and TDP1 cell noCPT inconclusive.
`Cc1cc(C)n2nc(SCc3cccc(S(=O)(=O)N(C)C)c3)nc2n1` gave TDP1 cell CPT inconclusive, ClpP mod 0% and TDP1 cell noCPT 15µM*.
For Cc1c(O)c(CN2CCCC2)cc2c3c(c(=O)oc12)CCC3 the results were TDP1 cell CPT 0%, TDP1 inh -11%, ClpP mod inconclusive and TDP1 cell noCPT -6%.
Screening O=C(NCc1ccccc1)C(c1ccccc1)n1c(C2CC2)nc2ccccc21 (configuration not stated) returned TDP1 cell CPT inconclusive, ClpP mod -19% and TDP1 cell noCPT inconclusive.
For Cc1ccc(/C=C/C(=O)NCc2ccccn2)o1 the results were TDP1 cell CPT inconclusive, TDP1 inh 14µM*, ClpP mod -2% and TDP1 cell noCPT -12%.
Screening Cc1cc(C)c(NC(=S)N(CCCN2CCN(C)CC2)Cc2cccs2)c(C)c1 returned TDP1 cell CPT -12%, TDP1 inh -3% and TDP1 cell noCPT inconclusive.
COc1ccc(-n2c(=O)c3c4c(sc3n(Cc3ccccc3Cl)c2=O)CCC4)c(OC)c1 was read as TDP1 cell CPT inconclusive, TDP1 inh 0%, ClpP mod 0% and TDP1 cell noCPT 21µM*.
`Cn1ncc(Cl)c1C(=O)N1CCN(c2ncccn2)CC1` gave TDP1 cell CPT 0%, TDP1 inh -1%, ClpP mod -11% and TDP1 cell noCPT 0%.
Screening CCOc1ccc(-n2nc(CO)c(C(=O)NCc3ccccn3)n2)cc1 returned TDP1 cell CPT inconclusive, TDP1 inh 5%, ClpP mod 11µM* and TDP1 cell noCPT inconclusive.
CCc1cccc2c(C(=O)CN3C(=O)N(C)C4(CCCCC4)C3=O)c[nH]c12 was read as TDP1 cell CPT 3.3µM*, TDP1 inh 0%, ClpP mod -2% and TDP1 cell noCPT 8.2µM*.
For COc1ccc(S(=O)(=O)Nc2cccc(-c3ccc(N4CCC(C)CC4)nn3)c2)c(OC)c1 the results were TDP1 cell CPT inconclusive, TDP1 inh -1%, ClpP mod -3% and TDP1 cell noCPT inconclusive.
`CCc1ccccc1N(CC(=O)NC(C)c1ccccc1)S(C)(=O)=O` (configuration not stated) gave TDP1 cell CPT 9%, ClpP mod 0% and TDP1 cell noCPT 3%.
CC(=O)OC(COC1C[C@@H]2CC[C@@]1(C)C2(C)C)C[N+]1(C)CCCCC1 (some centres not stated) was read as TDP1 cell CPT inconclusive, TDP1 inh 3%, ClpP mod 0% and TDP1 cell noCPT 18µM*.
For O=C(CN1C(=O)NC2(CCCC2)C1=O)NCCN1C(=O)S/C(=C\c2ccccc2F)C1=O the results were TDP1 cell CPT inconclusive, TDP1 inh 3%, ClpP mod 32µM* and TDP1 cell noCPT inconclusive.
CCN(CC)CCNC(=O)c1ccc(Cn2c(SCc3ccccc3)nc3cccnc32)cc1 was read as TDP1 cell CPT -23%, TDP1 inh 4%, ClpP mod 4% and TDP1 cell noCPT -26%.
Screening CCOc1ccc(CCNC(=O)c2cc(-c3ccccc3)c(N3CCOCC3)s2)cc1 returned TDP1 cell CPT inconclusive, ClpP mod inconclusive and TDP1 cell noCPT 29µM*.
C=CCNc1ncnc2c1ncn2[C@H]1CN(Cc2cccc3ccccc23)C[C@@H](CO)O1 was read as TDP1 cell CPT inconclusive, ClpP mod 1% and TDP1 cell noCPT inconclusive.
Oc1ccc(-c2cnc3c(Nc4cccc(OC(F)(F)C(F)F)c4)nccn23)cc1 was read as TDP1 cell CPT inconclusive, ClpP mod 14% and TDP1 cell noCPT inconclusive.
`COc1cc(OC)cc(-c2nnc(NC(=O)c3ccc4c(c3)OCCO4)o2)c1` gave TDP1 cell CPT 10µM*, TDP1 inh 2%, ClpP mod -2% and TDP1 cell noCPT 8.2µM*.
`O=C(CSc1nnc(-c2ccccc2)c(-c2ccccc2)n1)NC1CCS(=O)(=O)C1` (configuration not stated) gave TDP1 cell CPT 3%, TDP1 inh 5% and TDP1 cell noCPT -22%.
CN1CC=C2C(C#N)=C(N)C(C#N)(C#N)C(CCc3ccccc3)C2C1 (configuration not stated) was read as TDP1 cell CPT inconclusive, TDP1 inh 5%, ClpP mod 28µM* and TDP1 cell noCPT inconclusive.
Cc1cccc(C)c1NC(=O)c1csc(COCCO)n1 was read as TDP1 cell CPT 0%, ClpP mod -2% and TDP1 cell noCPT -5%.
COc1ccc(CNCC(O)(c2ccc(F)cc2)c2ccc(F)cc2)cc1 was read as TDP1 cell CPT inconclusive, TDP1 inh 0% and TDP1 cell noCPT 13µM*.
Screening OCCN1CCN(CCCN2c3ccccc3Sc3ccc(Cl)cc32)CC1 returned TDP1 cell CPT 23µM*, TDP1 inh 8%, ClpP mod 0% and TDP1 cell noCPT 29µM*.
CN(C)c1ccc(NC(=O)COC(=O)Cn2nnc3ccccc32)cc1 was read as TDP1 cell CPT -4%, TDP1 inh 8%, ClpP mod 25µM* and TDP1 cell noCPT -2%.
`COc1ccc(C(=O)N2CCC3(CCCN(Cc4ccncc4)C3)CC2)cc1` gave TDP1 cell CPT -6% and TDP1 cell noCPT inconclusive.
`COCCN(C(=O)c1csnn1)C(C(=O)NC1CCCCC1)c1ccccc1F` (configuration not stated) gave TDP1 cell CPT -20%, TDP1 inh 0% and TDP1 cell noCPT inconclusive.
For CCCN1CCN(C(=O)C(C)n2nc(C)c3sc4ccccc4c3c2=O)CC1 (configuration not stated) the results were TDP1 cell CPT inconclusive, TDP1 inh 4% and TDP1 cell noCPT 18µM*.
`CN(CC1CCOCC1)C(=O)CC1C(=O)NCCN1Cc1ccc(F)c(F)c1` (configuration not stated) gave TDP1 cell CPT -22%, TDP1 inh 1%, ClpP mod 130% and TDP1 cell noCPT -6%.
`COc1ccccc1N(CC(=O)N/N=C/c1c(O)ccc2ccccc12)S(C)(=O)=O` gave TDP1 cell CPT 5.2µM*, TDP1 inh 10%, ClpP mod 1% and TDP1 cell noCPT 5.8µM*.
Screening Cc1cc(C)c(/C=C/c2onc(C)c2S(=O)(=O)N2CCC(C(=O)N(C)Cc3ccccc3)CC2)c(C)c1 returned TDP1 cell CPT inconclusive, TDP1 inh 4%, ClpP mod -5% and TDP1 cell noCPT inconclusive.

From PubChem BioAssay
